CHRM1 PAM – potentiates human M1 receptor response to acetylcholine | CHO-K1 hM1, Fluo-8 calcium fluorescence, ACh EC20; 0% = ACh EC20, 100% = maximal ACh | activation, % at 3 µM | hit rate 0.088% among 360,000 | AID 588819; in the data active = activation above about 19%, passing the limit was not always enough
Target sequence (P11229 whole entry, looked up): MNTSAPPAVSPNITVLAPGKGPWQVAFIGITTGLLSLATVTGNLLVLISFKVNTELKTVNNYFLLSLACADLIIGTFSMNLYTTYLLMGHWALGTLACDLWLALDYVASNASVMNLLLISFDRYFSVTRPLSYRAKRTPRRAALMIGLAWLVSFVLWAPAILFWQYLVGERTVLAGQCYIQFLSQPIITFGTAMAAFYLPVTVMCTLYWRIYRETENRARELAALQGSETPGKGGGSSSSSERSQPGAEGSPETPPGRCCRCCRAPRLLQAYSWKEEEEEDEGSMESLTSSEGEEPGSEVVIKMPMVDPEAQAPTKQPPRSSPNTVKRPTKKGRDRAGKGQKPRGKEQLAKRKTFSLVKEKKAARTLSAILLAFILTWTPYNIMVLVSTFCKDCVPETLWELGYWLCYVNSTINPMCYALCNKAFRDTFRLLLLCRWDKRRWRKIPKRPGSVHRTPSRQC
CHO-K1 Ca antag – nonselective inhibitor or artifact in parental CHO-K1 cells. ATP-induced calcium, Fluo-8 fluorescence. AID 602250. hit rate 0.6% among 360,000. inhibition, % at 3 µM;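 active = inhibition above a per-plate cutoff, the plate's mean sample inhibition plus 3 SD, cut at about 24% in these data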
CHO-K1 Ca PAM – M1 PAM counterscreen hit in parental CHO-K1 cells. ATP EC20, Fluo-8 calcium fluorescence; 0% at ATP EC20, 100% at ATP max. activation, % at 3 µM. hit rate 0.02% among 360,000;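 active = activation above the run cutoff, the mean activation of all test compounds plus 3 SD, cut at about 40% in these data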;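 note: peak over basal fluorescence ratio in a 140 s read after ATP addition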
M1 antag – human CHRM1 antagonism | P11229 | CHO-K1 hM1, Fluo-8 calcium fluorescence, ACh EC80 antagonist | inhibition, % at 3 µM | hit rate 1.3% among 360,000;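 active = percent inhibition above its own plate's cutoff, namely the mean of that plate's compound wells plus 3 SD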;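 note: peak over basal fluorescence ratio during 140 s after agonist addition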
CHRM1 agonist – agonists of human M1 muscarinic receptor; P11229; CHO-K1 hM1, Fluo-8 calcium fluorescence, agonist mode; 0% DMSO, 100% acetylcholine EC100; activation, % at 3 µM; hit rate 0.33% among 360,000;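 active = activation above the run's mean compound activation plus 3 SD, cut at about 16% in these data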;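 note: peak over basal fluorescence ratio within a 140 s kinetic read after compound addition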
M1 ag parental – M1 agonist counterscreen hit in parental CHO-K1 cells; Fluo-8 calcium fluorescence; scaled to maximal ATP response, vehicle zero; activation, % at 3 µM; hit rate 0.48% among 360,000; in the data active = activation above about 15%;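 note: untransfected CHO-K1 host cells lacking M1 receptor as counterscreen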
A number is an active result; 0 = inactive. Compounds with a hit are over-represented: about 2.4% of the library has one in this group of screens.

SMILES | CHRM1 PAM | CHO-K1 Ca antag | CHO-K1 Ca PAM | M1 antag | CHRM1 agonist | M1 ag parental
Cc1nc2c(-c3ccc(F)cc3)c(C)nn2c(C)c1CCC(=O)Nc1ccccc1 | 0 | 0 | 0 | 0 | 0 | 0
Cc1ccc(C)c(NC(=O)C(c2ccccc2)N2CCN(CC(=O)N3CCOCC3)CC2)c1 (centres undefined) | 0 | 0 | 0 | 0 | 0 | 0
O=C(Nc1ccnn1C1CCN(Cc2cc(Cl)ccc2O)CC1)c1cccnc1 | 0 | 0 | 0 | 40 | 0 | 0
Cc1cccc(/C=N/NC(=O)c2cc(C)nc3ccccc23)n1 | 0 | 0 | 0 | 0 | 0 | 0
COc1ccc(-c2nc(-c3ccc(NC(=O)c4ccncc4)cc3)no2)cc1OC | 0 | 0 | 0 | 38.5 | 0 | 0
COc1ccccc1C(=O)C1CCCN(C(=O)CN2CCCCC2=O)C1 (centres undefined) | 0 | 0 | 0 | 0 | 0 | 0
CC(=O)Nc1ccc(N/C(N)=N/c2nc(C)cc(C)n2)cc1 | 0 | 0 | 0 | 0 | 0 | 0
CCCCn1c(=O)[nH]c2nc3cc(N)ccc3nc2c1=O | 0 | 0 | 0 | 0 | 25 | 24
Cc1cc(=O)[nH]c(SCC(=O)N2CCN(C(c3ccccc3)c3ccccc3)CC2)n1 | 0 | 0 | 0 | 52.5 | 0 | 0
O=S(=O)(c1cc(F)ccc1F)N1CCN(c2ncnc3ccccc23)CC1 | 0 | 0 | 0 | 30.8 | 0 | 18.1
C[N+]1(C)CCC(OC(=O)C(O)(c2ccccc2)C2CCCC2)C1 (centres undefined) | 0 | 0 | 0 | 97 | 0 | 0
CC(C)CN(C(=O)COC(=O)CCc1nc2ccccc2s1)c1c(N)n(Cc2ccccc2)c(=O)[nH]c1=O | 0 | 0 | 0 | 0 | 0 | 0
O=C1C(=O)N(CCN2CCOCC2)C(c2ccc(F)cc2)/C1=C(/O)c1ccc(S(=O)(=O)N2CCOCC2)cc1 (centres undefined) | 0 | 0 | 0 | 31 | 0 | 0
Cc1ccccc1NC(=O)C1CCCN(c2nnc(N3CCCC3=O)s2)C1 (centres undefined) | 0 | 25.7 | 0 | 0 | 0 | 0
Cc1ccc(Cc2nc3ccccc3[nH]2)cc1 | 0 | 0 | 0 | 0 | 0 | 0
CCCNC1=C(C)C(=O)CC1 | 0 | 24.1 | 0 | 0 | 0 | 0
CC(C)N(CCNCC(O)COc1ccc(C(C)(C)c2ccccc2)cc1)C(C)C (centres undefined) | 0 | 0 | 0 | 34 | 0 | 0
CCc1ccccc1OC[C@@H](O)CN[C@H]1CCCc2ccccc21 | 0 | 25 | 0 | 0 | 0 | 0
COc1ccc(OCC(=O)Nc2ccccc2C(=O)N2CCOCC2)cc1 | 0 | 0 | 0 | 0 | 0 | 17
O=C(CN1C(=O)c2ccccc2S1(=O)=O)NCc1ccc(F)cc1 | 0 | 62.6 | 0 | 0 | 0 | 0
CCOC(=O)C1(Cc2cccc(OC)c2)CCN(C/C=C/c2ccc(OC)cc2)CC1 | 0 | 0 | 0 | 33.4 | 0 | 0
Cc1c(CCOC(=O)c2ccccc2)sc[n+]1CC(=O)c1ccc(Br)cc1 | 0 | 0 | 0 | 77 | 0 | 0
CC(OC(=O)C1CC(=O)N(Cc2ccco2)C1)C(=O)Nc1ccccc1[N+](=O)[O-] (centres undefined) | 0 | 0 | 0 | 0 | 0 | 0
CCn1c(SCC(=O)NC2CCCC2)nnc1C(C)C | 0 | 0 | 0 | 0 | 0 | 0
C[C@@]12C(=O)N(c3ccc(F)cc3)C(=O)N1[C@@H]1c3ccccc3OC[C@@H]1[C@H]2c1ccccc1 | 0 | 0 | 0 | 0 | 0 | 0
SMILES | CHRM1 PAM | CHO-K1 Ca antag | CHO-K1 Ca PAM | M1 antag | CHRM1 agonist | M1 ag parental
Cc1ccc(C)c(NC(=O)C2CCCN2/C=C/C(=O)C(F)(F)F)c1 (centres undefined) | 0 | 26 | 0 | 0 | 0 | 0
COc1ccc(/C=N/n2c(-c3n[nH]c4c3CCC4)n[nH]c2=S)cc1 | 0 | 0 | 0 | 0 | 0 | 0
CC(C)(CNS(=O)(=O)c1cccs1)N1CCOCC1 | 0 | 0 | 0 | 0 | 0 | 0
CCOC(=O)C1CCCN(C(=S)Nc2ccc(Nc3ccccc3)cc2)C1 (centres undefined) | 0 | 0 | 0 | 80 | 78 | 0
CC(C)c1ccc(CN2CCC(C)(Oc3ccc(Cl)cc3)C2)cc1 (centres undefined) | 0 | 0 | 0 | 0 | 0 | 0
CCOC(=O)C1CCCN(C/C=C/c2ccccc2[N+](=O)[O-])C1 (centres undefined) | 0 | 0 | 0 | 27.6 | 0 | 0
CCOC(=O)N(C)c1c(CC)nc2c(OCc3ccc(F)c(F)c3)cccn12 | 0 | 0 | 0 | 0 | 0 | 0
COC(=O)c1ccccc1NC(=O)NCc1ccncc1 | 0 | 0 | 0 | 0 | 0 | 16.5
COC(=O)C1CCN(Cc2ccc(C)cc2)CC1 | 0 | 0 | 0 | 0 | 0 | 0
CC(Nc1nc(-c2cccc(Br)c2)cs1)c1nc2cc(Cl)c(N3CCCCC3)cc2n1CCOCCO (centres undefined) | 0 | 0 | 0 | 0 | 0 | 0
CN1CCN(CC(O)(c2ccc(Cl)cc2)c2ccc(Cl)cc2)CC1 | 0 | 0 | 0 | 72 | 0 | 0
Cc1ccc(CNC(=O)[C@H](Cc2ccccc2)NC(=O)C2CCNCC2)cc1 | 0 | 31 | 0 | 0 | 0 | 0
CCCC[n+]1ccn(-c2nc3ccccc3nc2[N-]S(=O)(=O)c2ccccc2)c1 | 0 | 0 | 0 | 0 | 19 | 0
CC(C)OCCCNC(=O)C1CCC(CNS(=O)(=O)c2cccc3nsnc23)CC1 (centres undefined) | 0 | 0 | 0 | 0 | 0 | 0
COc1ccc(NS(=O)(=O)c2ccc(C(=O)N3CCCCCC3)cc2)cc1 | 0 | 0 | 0 | 0 | 23 | 18
COc1ccc(CCNC(=S)N2CCC(C(=O)c3ccc(F)cc3)CC2)cc1OC | 0 | 0 | 0 | 0 | 0 | 15.4
O=C(C(Cc1ccccc1)n1cccc1)N1CCN(Cc2ccccc2)CC1 (centres undefined) | 0 | 0 | 0 | 92.4 | 0 | 0
CCCC1C(=O)Nc2ccccc2N1C(=O)c1ccc(C(C)(C)C)cc1 (centres undefined) | 0 | 0 | 0 | 0 | 0 | 0
CCOc1cc(N(CC)CC)ccc1/C=C(/C#N)c1nc2ccccc2[nH]1 | 0 | 0 | 0 | 52 | 36 | 19
CCc1nc2ccc(C(=O)N(C)Cc3ccccc3)cn2c1N(C)CCCc1ccccc1 | 0 | 0 | 0 | 0 | 0 | 0
CC1(C)c2ssc(=S)c2-c2ccccc2N1C(=O)CSC1=NCCS1 | 0 | 0 | 0 | 0 | 0 | 0
COc1ccccc1NC(=O)c1ccccc1C(=O)Nc1ccccc1OC | 0 | 0 | 0 | 0 | 0 | 0
Cc1cc(OC2CCCCC2)nc(NCc2ccccc2)n1 | 0 | 0 | 0 | 0 | 0 | 0
O=C(N/C(=C/c1ccccc1F)C(=O)N1CCCCC1)c1ccccc1 | 0 | 0 | 0 | 0 | 0 | 0
COc1ccc(CN(C)C(=O)CNC(=O)c2ccc3ccccc3c2)c(OC)c1 | 0 | 0 | 0 | 0 | 0 | 0
C[C@@]12C(=O)Nc3ccc(F)cc3C(=O)N1[C@H]1c3cc(Cl)ccc3OC[C@@H]1[C@@H]2c1ccccc1 | 0 | 0 | 0 | 0 | 0 | 0

Screening data (PubChem BioAssay)
